# Test results as given in paper PMC12864922, “TDP-43 directly inhibits mRNA accumulation in neurites through modulation of mRNA stability”.
# Over roughly 9,900 sequences, “r (bound/input frequency ratio)” has its median near 0.7; the highest 2% begin near 6.5. For the sample, the highest values were picked, then their nearest neighbours and some sequences at random.
# B1: ENSMUSG00000061578.971|Ksr2 (ssRNA)
# RNA: GGGAGUUCUACAGUCCGACGAUCGCUUCGAUAUCCGCAUGCUAGGAAGGUAGUUUUCCCCCAGAAAGUCCCUUCUAAUAAACAUUGAUGACUUUAGAAUCCAUGACUCAGAAUUUUCCAGAGACCCAAUCCCUCGGGGUCCACUUAGUGAUGGGACCAUACAAGAGUUUAUUUCCAAUUAGAGAAUUGGGUCAACUGGGAAAGGCUUCUUUCCUGGUAACCCUGCUACUGAUACUAUGUUGAAACAGGAAUCGACUCUAACUGCUUUUUGGCCUCUUCCCUGCACGGGAGUCUCAAAAUCAAGCUCUUGCGGUCGCACUAGUGUGGAAUUCUCGGGUGUCAAGG
# B2: ENSMUSG00000058297.456|Spock2 (ssRNA)
# RNA: GGGAGUUCUACAGUCCGACGAUCGCUUCGAUAUCCGCAUGCUAUCACACAGGUCAGAUUAUUGUCGGUCCUGCGGGCCUCAUCCUUGAAUAAGCUGCCUGCCCAGUUCCUCCAUCCGUGUUCCUGCCUGCUCCCGUUCCCUUGUUGCGGGCAGGAGAGGUAGGGCUGUGUUGGAAAGAGUUCAACCAAAUUACGGCAGCACCACAUCUUGCCGAGCCCUGGAGCUGCCCUACUAAGAGCCUCCUUAGCCCUGGGUGCUGGGAAGGAUGGUGUACGUUGGGGAAGUUUGAGGUUGGAGAGAGUACUCUUGCGGUCGCACUAGUGUGGAAUUCUCGGGUGUCAAGG
# B3: ENSMUSG00000029028.209|Lrrc47 (ssRNA)
# RNA: GGGAGUUCUACAGUCCGACGAUCGCUUCGAUAUCCGCAUGCUACAGCAGCUGCACAGAGGACUUGGUGGCCCCGUGCCUUGCCAUCUGGCUGAGAAGAGAACCAGACCCUCAGCCUUCCCCCUCGACACCUUCUCGUUGGUGACCUCUGACCUUAAAGGACCAUUUCUACCUUCUGUAAAAGAACACCUGUUUGGGGUUGCGUGCGGCUUUCAUCCUAAGGCCGUGCGAGAGCCGUUAGCUGUCAGAACUAGUGAAGCUCCAGGCUCCUCGUGGCAGACCCUGGACAACGCUGGUAGCUGUUCCUCUUGCGGUCGCACUAGUGUGGAAUUCUCGGGUGUCAAGG
# B4: ENSMUSG00000029636.505|Wasf3|28:32 (ssRNA)
# RNA: GGGAGUUCUACAGUCCGACGAUCGCUUCGAUAUCCGCAUGCUAAUCAUUUAUGAGCAUAGGAUGAUGAGGCACACAAAGCUUUGUAAUAUUUUCAGCAGAAAUGCGUGAUACAUUUGAAUCCAUUGAGGUCUGGAGGGAGGGUAUCAGCCAGAGUAGCAAGGCGGUUUUGUUUAUUUGUUUGUUUUUUUGUUUGUUUGUUUUAUGAAGGAGAGUAUCUGUUAUCUUGCAGUAUUAUCAAUGCAGUUGUAAAUUGAAUCUAAAGUGGUAUUUAAAACUGUCAAACAAUUUUUAAUCUGUUUGUACUCUUGCGGUCGCACUAGUGUGGAAUUCUCGGGUGUCAAGG
# B5: ENSMUSG00000031028.267|Tub (ssRNA)
# RNA: GGGAGUUCUACAGUCCGACGAUCGCUUCGAUAUCCGCAUGCUAUGCUUUGAAAUAGAUAUGUUUGGAAACGCUAAGUAGAAGUUUAAAAAGUAGAGUCAUGUAGAGUCAUGCUUUGAAUAUGUGGGUCAUGCUUUAGAUAUGAAGAGGCUAUGCAGGUAAGGAGGCUGGAUUGAUGUAAAUGGAAGUAGUACUUUAAGAAAGCUCUAGAUUUCCCAGGUUGGACACUCGACGAAAGGCACACCUGCUGCAGCAGGUUCUGACACACCUGAGCCAUACAUUGCCAUCAGAGAACCCUCAGCGAGCUCUUGCGGUCGCACUAGUGUGGAAUUCUCGGGUGUCAAGG
# B6: ENSMUSG00000043670.108|Diras1 (ssRNA)
# RNA: GGGAGUUCUACAGUCCGACGAUCGCUUCGAUAUCCGCAUGCUACUUUCACCUGAUCCUGUCCUUUCCCCGUGACCUCUGACCUGUGGCCUUCCCUGGGUCCAGAACACCCCUGUCCUCUCCUGUCUGCACACCAGGGUGGAUGGGCCCGAGGGCUGGGCCUCAGGCACCAGGCAAUAAACACAGGGCCUGCAGCAAUGCCCUGGCCACCCCGAGUACCACCUCUGGAAUAGCAGACGCCCACAGCACAAGCCCAGGACUGUCCCUUCAGGGGAGGCACACUGGAACCCUGAACUUGGAGUGUGCUCUUGCGGUCGCACUAGUGUGGAAUUCUCGGGUGUCAAGG
# B7: ENSMUSG00000061578.1206|Ksr2 (ssRNA)
# RNA: GGGAGUUCUACAGUCCGACGAUCGCUUCGAUAUCCGCAUGCUAUAUGGACACACUAGAAAGCCCAUCCUAGGUCUUUCCAUGGUCUCUCACACCCCUGUCCCCGUCCCCUCCACCCCCCGGCAGCAUGCUUCACUCUAUGAAUGAGCCGCUGGGAUAUUGACAUGGAGAUGUGUUGAUGGAAAAAGCCUCCACACCCAACAUAACUCUCCAGAGAGAUAUUGAAAGUGAUGGGCAGAGAGUCUGACAAUGACCCAGGGGUCAUUGUGAGUCCUAGGCUGAAUCUGUAAUGGGGUCCAAAGUGCCUCUUGCGGUCGCACUAGUGUGGAAUUCUCGGGUGUCAAGG
# B8: ENSMUSG00000022095.193|Fam160b2 (ssRNA)
# RNA: GGGAGUUCUACAGUCCGACGAUCGCUUCGAUAUCCGCAUGCUAGGAGCAGGCCAGAGCCCCUUUUGCUUCCUUUUCCUGCCCAUGCCACCUCUCGAAGCCGGGCACAGGUUGCCAGGAGGUGACAUGAAAGAGGAGGAAACUCCAUGACCUCUACAUCCCCCGCAGUCCUCCCAGCGGGGGAGGACUUCUCUGCUGCUCCGAAGAACAUCAUGCACUCCUGUGUGUGUGUGUGAGUGUGUGUGUGUGUGUGUGUGUGUGUGUGUGUGUAUGUGUGUGUAUAUGUGUGUGUGUGUGUGUAUGUGCUCUUGCGGUCGCACUAGUGUGGAAUUCUCGGGUGUCAAGG
# B9: ENSMUSG00000022095.186|Fam160b2 (ssRNA)
# RNA: GGGAGUUCUACAGUCCGACGAUCGCUUCGAUAUCCGCAUGCUACACAACAGGCCUGCAGUUGUUGGCUUCCCUCCUGGGCAAGGAGGAGCAGGCCAGAGCCCCUUUUGCUUCCUUUUCCUGCCCAUGCCACCUCUCGAAGCCGGGCACAGGUUGCCAGGAGGUGACAUGAAAGAGGAGGAAACUCCAUGACCUCUACAUCCCCCGCAGUCCUCCCAGCGGGGGAGGACUUCUCUGCUGCUCCGAAGAACAUCAUGCACUCCUGUGUGUGUGUGUGAGUGUGUGUGUGUGUGUGUGUGUGUGUGCUCUUGCGGUCGCACUAGUGUGGAAUUCUCGGGUGUCAAGG
# Target: TDP-43 (Homo sapiens, UniProt Q13148 1-414)
# Test: RNA Bind-n-Seq with designed 260-mer pool; 25 mM Tris-HCl, 150 mM KCl, 3 mM MgCl2, BSA (printed 500 mg/mL), 20 units/mL SUPERase IN; pH not stated; 500 nM RNA pool, 1 h, 4 C; TDP-43 5, 50, 500 nM; high values mean tight binding
# Conditions: protein: recombinant; tags: SBP (GST cleaved off with PreScission; pGEX-GST-SBP)
# Method in brief: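 Binding (R) is the ratio of each oligo's mapped-read-normalized abundance in the bound fraction to its abundance in the input. To obtain it, SBP-tagged recombinant TDP-43 (5, 50 or 500 nM) on streptavidin beads was incubated with 500 nM of an in vitro-transcribed 260-nt 3′ UTR oligo pool for 1 h at 4 °C in 25 mM Tris-HCl, 150 mM KCl, 3 mM MgCl2, BSA and SUPERase IN. The RNA retained after washing was released with biotin, then reverse transcribed, amplified by PCR and sequenced.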
# Chain of TDP-43 (Q13148 whole entry): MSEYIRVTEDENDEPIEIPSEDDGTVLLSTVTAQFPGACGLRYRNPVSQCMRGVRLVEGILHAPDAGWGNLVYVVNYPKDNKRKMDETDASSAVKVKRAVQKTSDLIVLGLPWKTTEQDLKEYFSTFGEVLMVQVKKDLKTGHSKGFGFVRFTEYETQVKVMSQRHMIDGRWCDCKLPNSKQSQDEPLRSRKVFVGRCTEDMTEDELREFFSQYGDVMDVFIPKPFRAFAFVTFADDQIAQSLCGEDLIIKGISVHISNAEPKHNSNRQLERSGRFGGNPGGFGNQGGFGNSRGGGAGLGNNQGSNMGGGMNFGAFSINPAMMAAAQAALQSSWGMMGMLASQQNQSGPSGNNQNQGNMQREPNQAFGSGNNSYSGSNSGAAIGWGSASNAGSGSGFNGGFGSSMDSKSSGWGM
row,Binder,binding signal
1,B1,0.299 R (bound/input frequency ratio)
2,B2,0.782 R (bound/input frequency ratio)
3,B3,0.424 R (bound/input frequency ratio)
4,B4,0.502 R (bound/input frequency ratio)
5,B5,2.93 R (bound/input frequency ratio)
6,B6,1.22 R (bound/input frequency ratio)
7,B7,0.481 R (bound/input frequency ratio)
8,B8,8.43 R (bound/input frequency ratio)
9,B9,6.14 R (bound/input frequency ratio)
